Experiments:
Details in all cases: concentration: 1 μM, replicates: in singlicate; n = 1
[1] = tested on: KIT-autoinhibited
[2] = tested on: KIT
[3] = tested on: LATS1
[4] = tested on: LATS2
[5] = tested on: LCK
[6] = tested on: LIMK1
[7] = tested on: LIMK2
[8] = tested on: T1, LKB1
T1 construct: gene STK11

[9] = tested on: T2, LOK
T2 construct: gene STK10

[10] = tested on: LRRK2
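Also: KINOMEscan kinase panel screen.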

Row | Compound | %Inh [1] [%] | %Inh [2] [%] | %Inh [3] [%] | %Inh [4] [%] | %Inh [5] [%] | %Inh [6] [%] | %Inh [7] [%] | %Inh [8] [%] | %Inh [9] [%] | %Inh [10] [%]
1 | Cc1cn2c(=O)cc(N3CCOCC3)nc2n1Cc1cccc(Cl)c1Cl [GSK2334006] | 0 | 39 | 0 | 0 | 46 | 0 | 6 | 0 | 0 | 30
2 | CSc1ccc(-c2cc3ncnc(SCC(=O)O)c3s2)cc1 | 0 | 51 | 7 | 4 | 0 | 0 | 0 | 0 | 19 | 0
3 | NS(=O)(=O)c1cccc(-c2ccc3nccc(-c4cccc(S(N)(=O)=O)c4)c3c2)c1 [GW867253] | 25 | 0 | 0 | 0 | 0 | 0 | 0 | 0 | 2 | 0
4 | CCc1ccnc(/C=C/c2n[nH]c3cc(Sc4ccccc4C(=O)NC)ccc23)c1 | 96.9 | 100 | 9 | 0 | 5 | 0 | 0 | 0 | 23 | 23
5 | Cc1nnc(-c2ccc3occ(-c4ccc(C(C)O)cc4)c3c2)o1 (centres unmarked) | 0 | 11 | 15 | 12 | 2 | 29 | 0 | 7 | 4 | 4
6 | COc1cc2ncn(-c3cc(OCc4sccc4Cl)c(C(N)=O)s3)c2cc1OC [GSK448459] | 0 | 31 | 47 | 0 | 34 | 4 | 0 | 0 | 99.1 | 0
7 | NCC(NC(=O)c1cc(-c2cn[nH]c2)c(-c2ccnc3[nH]ccc23)s1)c1ccccc1.O=C(O)C(F)(F)F.O=C(O)C(F)(F)F (centres unmarked) [GSK1325775] | 0 | 26 | 59 | 91.1 | 4 | 0 | 28 | 57 | 0 | 3
8 | Cc1ccc(C(=O)NCC(N)=O)cc1-n1c(C)cc(OCc2ccc(F)cc2F)c(Br)c1=O | 0 | 6 | 13 | 0 | 25 | 16 | 0 | 0 | 26 | 0
9 | Cc1ccc(NC(=O)c2ccnc(N3CCN(C)CC3)c2)cc1-c1ccc(C(=O)NCC2CC2)cc1 [GW775604] | 0 | 27 | 0 | 0 | 0 | 0 | 0 | 28 | 9 | 0
10 | CN1c2ccc(NCc3ccc(F)cc3)cc2-c2c(cnn2C)S1(=O)=O | 0 | 24 | 0 | 0 | 4 | 0 | 0 | 23 | 0 | 0
11 | Cl.Oc1cccc(Nc2ccnc3cc(-c4ccncc4)ccc23)c1 [GW494601] | 32 | 99.8 | 6 | 0 | 98.7 | 0 | 6 | 0 | 31 | 75
12 | Cl.Nc1ncnc2occ(-c3ccc(NC(=O)Nc4cc(C(F)(F)F)ccc4F)cc3)c12 [SB-707548] | 79 | 99.9 | 0 | 40 | 88 | 25 | 34 | 21 | 99.9 | 2
13 | O=c1cc(N2CCOCC2)nc2n(Cc3cccc4ccccc34)ccn12 [GSK2333389] | 0 | 11 | 0 | 0 | 2 | 0 | 0 | 2 | 0 | 59
14 | O=C(NOCC1CC1)c1ccc(F)c(F)c1Nc1ccc(I)cc1Cl | 0 | 0 | 0 | 7 | 0 | 0 | 0 | 0 | 0 | 0
15 | N#Cc1ccc(-c2cc(-c3c[nH]nc3-c3ccccn3)ccn2)cc1 [GW693028] | 5 | 6 | 0 | 0 | 0 | 16 | 3 | 0 | 0 | 44
16 | COc1cc2c(cc1OCCN1CCN(C)CC1)ncc1c3ccc(C#N)cc3[nH]c21 | 71 | 83 | 0 | 20 | 57 | 0 | 0 | 29 | 33 | 98.8
17 | COc1cc2c(cc1OC[C@@H](O)CO)ncc1c3ccc(C#N)cc3[nH]c21 | 48 | 63 | 0 | 41 | 0 | 0 | 0 | 0 | 20 | 93.1

Reference: PMC5540273 (PLoS ONE, 2017)
